# Screens deposited in PubChem by The Scripps Research Institute Molecular Screening Center.
# The sample as a whole holds a higher share of hits than the screen did.
# TTR transcr act: increases transthyretin transcription | AID 1117267 | SH-SY5Y TTR promoter Gaussia luciferase, luminescence; 100% = recombinant luciferase protein wells | 1.3% of 92,000 active | activation, % at 16.7 µM;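 active = activation above the mean of all tested compounds plus 3 SD, cut at about 9.5% in these data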;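 also: cells exposed to compounds for one day before reading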
# TTR inh HuH7: decreases TTR transcription in HuH7 cells in activator counter-screen | shares compounds with TTR transcr act | HuH7 TTR promoter-Gaussia luciferase reporter, luminescence | inhibition, % at 16.7 µM | 4% of 1,100 active | AID 1117279;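 active = average inhibition above the solvent-only control wells' mean plus 3 SD, cut at about 15% in these data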;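 also: inhibitors lower well luminescence so higher value means more inhibition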
# TTR up confirm: human TTR transcription activation, confirmation; SHSY5Y TTR promoter Gaussia luciferase, luminescence; 100% = purified Lucia enzyme wells, no cells; AID 1117280; 1,100 tested, under 10 active; activation, % at 16.7 µM; shares compounds with TTR transcr act;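 active = mean activation above a set limit taken from the earlier primary screen, cut at about 11% in these data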
# A number is an active result; . = inactive.
SMILES,TTR transcr act,others
COc1ccc(OC)c(C2C(C(=O)O)c3ccccc3C(=O)N2C)c1 (centres undefined),.,
O=C(NCCO)[C@H](Cc1ccccc1)NC1(C(=O)NCCc2c[nH]c3ccccc23)CCCCC1,.,
CC(C)OC(=O)/C(=C\c1ccccc1)NC(=O)c1ccccc1,.,
CCOC(=O)[C@H]1[C@H]2COc3ccc(Cl)cc3[C@@H]2N2C(=O)c3cc(Br)ccc3NC(=O)[C@@]12C,16,TTR inh HuH7=.;TTR up confirm=.
COc1ccc(C2C(C(=O)N3CCN(c4ccccc4)CC3)c3ccccc3C(=O)N2C)cc1OC (centres undefined),.,
C[C@H]1CN=C(N(C)C)N1CCC1CCCC1,.,
O=C(Nc1ccc(F)cc1)OCc1cn(Cc2c(F)cccc2F)nn1,.,
N/C(=N\OC(=O)c1ccccc1)c1cccnc1,10.2,TTR inh HuH7=.;TTR up confirm=.
CN(C)c1cc(Nc2ccc(O)cc2)c([N+](=O)[O-])c2nonc12,.,
CCOC(=O)[C@H]1[C@H]2COc3ccccc3[C@@H]2N2C(=O)c3cc(Cl)ccc3NC(=O)[C@@]12C,.,
CCCCNCc1cc(OC)c(OCC(N)=O)cc1Br,.,
COc1ccc(C)c(NC(=O)[C@@H]2CCCN2S(=O)(=O)c2cccc3cccnc23)c1,.,
COc1ccc(S(=O)(=O)Nc2ccc3c(c2)OCO3)cc1OC,17,TTR inh HuH7=.;TTR up confirm=.
CCOc1ccc(Oc2nc(NCC(C)C)nc(N(C)C)n2)nn1,.,
COc1ccc2c(c1)Sc1ccc(Cl)cc1N2,.,
O=S1(=O)c2ccc(N3CCC[C@@H]3CO)cc2O[C@@H]2CCN1C2,.,
CCOc1ccc(CCNC(=O)Cc2ccccc2)cc1OCC,.,
CCOC(=O)c1cc(OCC)c2c(ccc3ccccc32)n1,.,
CCn1cc(S(=O)(=O)N2CCCC2)cn1,14,TTR inh HuH7=.;TTR up confirm=.
O=C(Nc1cccc(C(=O)Nc2ccc(Br)cc2)c1)c1ccccc1,.,
O=C(CN(CC1CCCO1)C(=O)c1nsc(Cl)c1Cl)NC1CCCC1 (centres undefined),.,
[N-]=[N+]=N[C@@H](CCN1CC[C@H](O)CCC1=O)c1ccccc1,.,
O=C(CCc1ccccc1-c1ccccc1CCNC(=O)c1c(F)cccc1F)NCc1ccccc1,.,
CC(C)(C)[C@@H]1CCC(=O)N(CC[C@H](N=[N+]=[N-])c2ccccc2)CC1,.,
CC(OC(=O)c1ccccc1Oc1ccccc1)C(=O)NC1CC1 (centres undefined),.,
SMILES,TTR transcr act,others
C=CCn1cc(C(=O)N2CCN(c3ccccc3)CC2)c(=O)c2cc(S(=O)(=O)N3CCCC3)ccc21,.,
CCOC(=O)[C@@H]1[C@H]2COc3ccc(Br)cc3[C@@H]2N2C(=O)N(c3ccc(F)cc3)C(=O)[C@@]12C,16,TTR inh HuH7=.;TTR up confirm=.
Cc1cccc(NC(=O)C[n+]2cccc(C)c2)c1,.,
Cc1nc(N2CCN(C(=O)C3CC3)CC2)c2c3c(sc2n1)CC(C)CC3 (centres undefined),.,
Cc1cc(C)cc(N2C(=O)C3CCCN3C2=S)c1 (centres undefined),.,
O=C(c1cc2nc(-c3ccccc3)cc(C(F)(F)F)n2n1)N1CCCC1,.,
c1ccc2c(CSc3ncnc4nc[nH]c34)cccc2c1,.,
Cc1ccc(NC(=O)CCc2c(C)nn(-c3ccc(N4CCOCC4)nn3)c2C)cc1,.,
O=C1CCN(Cc2ccccc2)C=C1c1ccc2ccccc2c1,10,TTR inh HuH7=.;TTR up confirm=.
COC(=O)[C@H](Cc1ccccc1)NS(=O)(=O)c1ccc(F)cc1Br,.,
O=C(NC(=S)N1CCN(c2ccc(F)cc2)CC1)C12CC3CC(CC(C3)C1)C2,18.1,TTR inh HuH7=.;TTR up confirm=.
CN(Cc1ccccc1)C(=O)OCc1cn(Cc2ccc(F)cc2)nn1,.,
COc1ccccc1C(=O)NC1CCCCN(Cc2ccc(C)cc2)C1=O (centres undefined),.,
O=C(O)CNS(=O)(=O)c1cccc(Cl)c1,15,TTR inh HuH7=.;TTR up confirm=.
CCOC(=O)[C@H]1[C@H]2COc3ccc(Br)cc3[C@@H]2N2C(=O)c3cc(OC)c(OC)cc3NC(=O)[C@@]12C,.,
CC(C)C[C@@H](CO)N1CCN(Cc2cccnc2)CCC1=O,.,
NC(=O)COC(=O)c1cc(=O)[nH]c2ccccc12,.,
CC(=O)c1csc(Nc2ccccc2Cl)n1,12,TTR inh HuH7=.;TTR up confirm=.
Cc1ccccc1Cn1cc(COC(=O)NCCc2c[nH]c3ccccc23)nn1,.,
CCOc1cccc(CNc2ccc(O)cc2)c1OCc1ccc(Cl)cc1Cl,.,
CC(CCN1C(N(C)C)=NC[C@@H]1C)c1ccccc1 (some centres undefined),.,
